Rows were chosen to be rich in hits. Some 4.6% of all compounds tested hit in one or more screens of this group.
TIM10 inh: growth inhibitors of TIM10 yeast strain. 1.4% of 330,000 active. S. cerevisiae TIM10 strain growth, BacTiter-Glo luminescence, 24 h. AID 463195. inhibition, % at 10 µM;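 active = inhibition of 40% or more at the single tested concentration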;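 also: wild-type TIM10 isogenic control strain grown at permissive 25 °C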
PfHsp90 set2: growth inhibition of yeast expressing Plasmodium Hsp90 | 0.32% of 310,000 active | inhibition, % at 9.4 µM | S. cerevisiae expressing PfHsp90, BacTiter-Glo ATP, 48 h; yeast lacking PDR1 and PDR3 efflux regulators;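 active = every replicate shows inhibition above about 80%, whatever the replicate mean, limit read from the data; inconclusive = mean inhibition reaches the set limit but some replicate falls short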;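 also: 0% = DMSO neutral controls and 100% = 20 µM radicicol positive controls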
tim10-1 inh: growth inhibitors of tim10-1 mutant yeast; S. cerevisiae tim10-1 ts strain growth, BacTiter-Glo, 24 h; 2.2% of 330,000 active; inhibition, % at 20 µM; AID 463190;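 active = inhibition of at least 40%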;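 also: mutant grown at 25 °C; 0% = DMSO wells with yeast and 100% = wells holding no yeast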
SKKanGAS inh: blocks kanamycin growth of S. pyogenes SKKanGAS strain; 1.3% of 300,000 active; AID 1662; BacTiter-Glo, 6 h; inhibition, % at 7.5 µM;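 active = mean replicate score, as percent of positive control median, at least 50; inconclusive = mean below 50 but one replicate at or above 50; inactive = mean and every replicate below 50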;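 also: strain carries kanamycin resistance gene driven by streptokinase promoter and grows in 40 µg/ml kanamycin; loss of luminescence reflects streptokinase promoter inhibition or plain growth inhibition; 0% = median of DMSO wells and 100% = positive control at its reference dose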
tim23-1 inh: inhibits growth of tim23-1 mutant yeast; S. cerevisiae tim23-1 growth, BacTiter-Glo luminescence, 24 h; inhibition, % at 20 µM; 1.3% of 330,000 active; AID 463212;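 active = growth inhibition of the mutant yeast at or above 50%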;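 also: temperature-sensitive mutant grown at 25 °C; plate controls were DMSO-treated mutant yeast for no effect and medium wells lacking yeast for full effect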
NLRP3 yeast inh: NALP3 inhibition in yeast | Yeast reconstituted NLRP3/ASC/caspase-1, beta-gal luminescence, 24 h | inhibition, % at 10 µM | 0.39% of 330,000 active;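 active = inhibition of 50% or more; inactive = inhibition below 50%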;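 also: plate controls were induced DMSO wells for no effect and uninduced yeast grown without galactose for full effect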
tim10-1 conf: confirmation of tim10-1 mutant yeast growth inhibitors. AID 463213. S. cerevisiae tim10-1 ts strain growth, BacTiter-Glo, 24 h. 56% of 7,400 active. inhibition, % at 20 µM. shares compounds with tim10-1 inh;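 active = inhibition of yeast growth at or above a set limit in either of two repeat tests at 20 µM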;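 also: tim10-1 mutant grown at permissive 25 °C to find synthetic lethal compounds; 0% = DMSO yeast wells and 100% = medium wells without yeast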
Active calls of the source: *; u = inconclusive; x = not tested or not shown; ! = a repeat was not active.

SMILES	TIM10 inh	PfHsp90 set2	tim10-1 inh	SKKanGAS inh	tim23-1 inh	NLRP3 yeast inh	tim10-1 conf
Cc1cc(C)cc(-n2cnc3cc(C(=O)O)ccc32)c1	10	0	-3	-4	9	-1	x
CCN1C(=O)C(CC(=O)Nc2ccc(OC)cc2)N(CCc2ccc(OC)cc2)C1=S (stereo not drawn)	5	-5	47*	13	48	7	32*
CC(OC(=O)c1ccc2c(c1)NC(=O)CS2)C(=O)c1ccc(F)cc1 (stereo not drawn)	-18	x	-29	x	22	4	x
CCc1c(C#N)c(SCCC(=O)Nc2ccc(F)cc2)nc2c1C(=O)CC(C)(C)C2	8	23	21	31	28	20	x
CCn1c(C)c(C)c2cc(C(=O)N3CCc4ccccc4C3)ccc21	27	-3	48*	18	47	9	1
O=C(NCC1CCCCC1)c1ccc([N+](=O)[O-])cc1	-1	6	8	-12	18	24	x
COc1ccc(N=C2S/C(=C\c3ccc(OCC(=O)O)cc3)C(=O)N2CCc2c[nH]c3ccccc23)cc1	2	-53	25	17	19	22	x
Cc1cccc(NC(=O)CN(C)S(=O)(=O)c2ccc3c(c2)n(C)c(=O)c(=O)n3C)c1C	6	7	14	2	14	-3	x
Nc1nc(-c2ccc(Br)cc2)cs1	32	-17	56*	3	44	31	46*
Cc1oc(-c2ccccc2F)nc1CSCC(=O)NC1CCC(C)CC1 (stereo not drawn)	6	47	40*	15	28	12	-7
COc1ccc(NC(=O)c2cc([N+](=O)[O-])ccc2O)cc1	37	76*	52*	74*	46	2	51*
CN(Cc1ccccc1)C(=O)c1cccc(NC(=O)Cc2ccc(NC(=O)C3CCCN(C(=O)C4CCCC4)C3)cc2)c1 (stereo not drawn)	x	19	x	x	x	x	x
Cc1ccc(-c2nc(-c3ccccn3)no2)cc1	17	55	43*	59*	39	32	17
COC(=O)[C@@]1(Cc2ccc(OC)cc2)[C@H]2c3cc(C(=O)N(C)C)n(CCc4ccc(OC)c(Br)c4)c3C[C@H]2CN1C(=O)c1ccccc1	10	x	16	2	20	23	x
CNC(=O)c1sc(-c2ccccc2)nc1C	6	-15	-6	-1	-12	13	x
O=C(CN1C(=O)/C(=C/c2ccccc2)SC1=S)N1CCN(CCc2ccccn2)CC1	18	-2	42*	-1	40	5	30
CCOC(=O)C1CCCN(C(=O)c2ccc3oc(CCc4ccccc4)nc3c2)C1 (stereo not drawn)	10	0	42*	2	30	8	8
CCOC(=O)C1CCN(c2c([N+](=O)[O-])c(C(Cl)Cl)nn2-c2ccccc2)CC1	34	-2	30	-11	43	9	x
Fc1ccc(F)c(NC(=S)NCCc2ccccc2)c1	35	-27	46*	10	28	36	28
COc1ccc(S(=O)(=O)NCc2ccc(C(=O)N3CCc4ccccc4C3)cc2)cc1	18	24	18	1	17	21	x
CCOC(=O)C1=C(CSc2nc(C)ccc2C#N)OC(N)=C(C#N)C1c1cccc(OC)c1OC (stereo not drawn)	39	-13	45*	2	25	24	45*
CCCN1CCc2nc(SCC(=O)Nc3ccc(C)c(Cl)c3)[nH]c(=O)c2C1	-7	9	-14	1	5	7	x
CC(C)NC(=O)c1cc(-c2ccco2)nn1-c1ccc(Cl)cc1	-1	-12	44*	0	37	4	22
CN1CCN(NC(=O)c2cn(-c3ccccc3)nc2-c2ccc(OC(F)F)cc2)CC1	6	13	7	8	4	22	x
Cc1cc(OC(=O)c2cccc(Br)c2)c([N+](=O)[O-])c(=O)[nH]1	7	-4	46*	-7	4	3	-8
SMILES	TIM10 inh	PfHsp90 set2	tim10-1 inh	SKKanGAS inh	tim23-1 inh	NLRP3 yeast inh	tim10-1 conf
COc1ccc(S(=O)(=O)n2nc(OC(C)=O)cc2N)cc1	14	33	8	0	9	12	x
O=C(NC1CCCC1)c1sc(=S)n2c1[nH]c(=O)c1ccccc12	24	x	47*	30	23	-20	26
Nc1ccccc1Nc1cc(-c2ccccc2)nn1-c1cccc(Cl)c1	20	34	44*	46	48	22	16
Cc1cc(N2C3CCC2CC(O)(c2ccc(F)cc2)C3)nc(-c2ccccc2)n1 (stereo not drawn)	40	17	48*	-3	46	8	37*
CCn1c(N2CCN(S(=O)(=O)c3ccccc3C(F)(F)F)CC2)nc2ccccc21	23	x	36	6	35	2	x
C#CCOCCOCCOCCNc1nc(N2CCN(C(=O)CCCCCCCCCCNC(=O)[C@H](CO)n3cc(CCCSC)nn3)CC2)nc(N2CCN(C(=O)CCCCCCCCCCNC(=O)[C@H](CCCN=C(N)N)n3cc(C[C@@H](C)CC)nn3)CC2)n1	5	15	23	x	27	17	x
CCCOc1ccc(NC(=O)c2c(-c3ccccc3)noc2C)cc1	-2	4	7	0	2	9	x
Cc1cc(OCc2cc(C(=O)N(C)C3CCOC3)no2)cc(C)c1Cl (stereo not drawn)	-2	-14	-2	2	7	29	x
CC1CCN(c2oc(-c3ccc(F)cc3)nc2C#N)CC1	-26	-5	99*	-5	2	25	-8
CC1(C)CC[C@]2(C(=O)O[C@@H]3OC(CO)[C@@H](O)[C@H](O)[C@H]3O)CC[C@]3(C)C(=CCC4[C@@]5(C)CC[C@H](O[C@@H]6OC(C(=O)O)[C@@H](O)[C@H](O)[C@H]6O)C(C)(C)C5CC[C@]43C)[C@@H]2C1 (stereo partly drawn)	1	12	40*	x	28	-19	22
Cc1ccc2c(c1)N(CCC(=O)NC1CCCCC1)C(=O)CO2	-13	-13	24	-1	22	12	x
COCCOc1cc(Nc2nnc(C(F)(F)F)s2)c(Cl)cc1Cl	23	-7	46*	0	29	-22	27
CN(C)CC/C=C1/c2ccccc2Sc2ccc(Cl)cc21	20	-10	41*!	4	-19	46	27
CC(=O)C1=C(C)NC(C)=C(C(C)=O)C1c1ccc(-c2ccccc2Cl)o1	x	4	x	x	x	x	x
COc1cccc2cc(C(=O)OCc3ccccc3)c(=O)oc12	24	7	42*	-11	45	18	23
CCCOc1ccc(C(=O)Nc2ccc(Cl)cn2)cc1	-14	3	-6	-18	6	36	x
CN(C)CCCN(C(=O)c1ccc(C(=O)c2ccccc2)cc1)c1nc2ccc(F)cc2s1	35	-11	49*	2	16	17	4
O=C(NC(=S)NCCCN1CCOCC1)c1ccc([N+](=O)[O-])cc1	-5	-12	-9	7	-12	10	x
COC(=O)c1ccc(C(C(=O)NC2CCCCC2)N(Cc2ccc(F)cc2)C(=O)Cc2cccs2)cc1 (stereo not drawn)	-6	-1	15	18	8	9	x
O=c1c2ccccc2oc2cc(Br)ccc12	x	-15	x	x	x	x	x
CC(=O)CCc1oc2ccc(C)cc2c1-c1ccc(C)o1	33	x	46*	8	36	4	58*

Screening results: PubChem, several laboratories
